Compound activity from PubChem BioAssay.
PriA SSB inh: K. pneumoniae PriA-SSBct interaction inhibition. 0.6% of 430,000 active. inhibition, % at 33 µM. AID 1272365. AlphaScreen SSBct-PriA binding, biotinylated peptide; in the data active = inhibition mostly above about 37%, no sharp cut-off; inactive = mostly below about 20%;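 also: plate controls were negative control peptide for no effect and reference peptide for full effect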
PrPC TRFRET: cell surface PrPC inhibition, primary TR-FRET screen; P04156; TR-FRET read-out; inhibition, % at 13.8 µM; 0.43% of 370,000 active; in the data active = inhibition above about 24%; also: 0% = median of the test wells and 100% = reference compound wells
FadD28 binding: M. tuberculosis FadD28 bisubstrate binding inhibition; AID 588549; 0.22% of 360,000 active; inhibition, % at 12.5 µM; FadD28 bisubstrate probe binding, fluorescence polarization; in the data active = inhibition above about 8.5%, passing the limit was not always enough
Vc quorum ag: induces V. cholerae light production without autoinducers | V. cholerae BH1578 lux reporter, luminescence, 6 h | activation, % at 18.7 µM | 0.16% of 350,000 active; in the data active = activation mostly above about 9.7%, no sharp cut-off
PrP 5UTR inh: inhibition of PrP 5' UTR reporter expression; inhibition, % (test concentration not listed); 0.35% of 340,000 active; cell-based PrP 5' UTR mRNA reporter, plate reader; in the data active = inhibition above about 52%; also: 0 = median of the neutral control wells
PrPC TRFRET cf: cell surface PrPC inhibition, TR-FRET confirmation | cell surface PrPC level | inhibition, % at 13.8 µM | shares compounds with PrPC TRFRET | 65% of 1,500 active; in the data active = inhibition above about 25%
LD9 tox: LD9 cell cytotoxicity, PrPc inhibitor counter-screen. shares compounds with PrPC TRFRET. 29% of 1,500 active. LD9 cells cytotoxicity, luminescence viability. inhibition, % at 13.8 µM; in the data active = inhibition above about 9.5%
* marks the source's active call; other numbers are inactive results; i = inactive; ? = inconclusive; / = no result given. Sampled rows, rich in hits. Any-hit rate of the full collection: about 1.4%.

SMILES	PriA SSB inh	PrPC TRFRET	FadD28 binding	Vc quorum ag	PrP 5UTR inh	PrPC TRFRET cf	LD9 tox
CCc1ccc(OC)c(S(=O)(=O)Nc2ccc(Cc3ccncc3)cc2)c1	6.0	41.7*	-4.0	-0.2	-27.3	30.0*	8.2
Cc1nc(N2CCN(Cc3ccc4c(c3)OCO4)CC2)c2oc3ccccc3c2n1	6.1	47.5*	-7.4	-0.4	-10.4	10.9	15.1*
O=C(Cc1cc(-c2cccs2)on1)Nc1nccs1	-13.0	/	/	/	/	/	/
Cc1c(/C=N/Nc2nc3ccccc3[nH]2)c2ccccc2n1C	i	17.2	1.3	i	-35.0	/	/
CCOC(=O)N1CCC(NC(=O)c2sc3ncccc3c2-n2cccc2)CC1	-7.0	/	/	/	/	/	/
CCOC(=O)c1c(/N=C/N(C)C)sc(/C=N/Nc2ccccc2)c1-c1ccccc1	/	53.7*	-1.9	0.1	-23.7	39.8*	0.1
CC1CCCCC1Nc1nc2ccc(Cl)cc2n2cnnc12 (stereo unspecified)	2.5	34.0*	-4.2	-0.3	1.2	18.3	-0.9
CC1CCN(C(=O)/C(=C\c2ccco2)NC(=O)c2ccccc2)CC1	4.2	-9.7	-3.7	-0.1	-8.5	/	/
C=C1[C@@H](C)[C@H]2[C@H](Cc3ccccc3)NC(=O)[C@]23OC(=O)/C=C/[C@H](O)CCC[C@@H](C)C/C=C/[C@H]3[C@@H]1O	/	41.3*	-1.4	4.2	25.8	19.0	9.7*
Nc1c(C(=O)NCc2cccs2)c2nc3ccccc3nc2n1/N=C\c1ccco1	0.0	/	/	/	/	/	/
O=C(Cn1c2ccccc2c2ncn(Cc3ccccc3Cl)c(=O)c21)Nc1ccc2c(c1)OCO2	-2.0	/	/	/	/	/	/
Cc1cc(NC(=O)CSc2nc(-c3ccccc3)c(C#N)c(=O)[nH]2)no1	-9.7	41.2*	-2.0	-2.5	-4.2	55.9*	-5.1
COc1cccc2sc3cc(NCc4ccc5c(c4)OCO5)ccc3c(=O)c12	-2.8	94.5*	-4.0	i	-19.9	139.3*	-3.3
COc1ccc(CNC(=O)Nc2ccc3c(c2)c(=O)n(C)n3Cc2cccc(C(F)(F)F)c2)cc1	/	22.8	-2.0	i	/	/	/
CCCCC(=O)NC(c1ccccc1OC)c1ccc2cccnc2c1O (stereo unspecified)	42.5	40.5*	-1.3	-0.4	32.7	30.7*	27.4*
O=C(CSc1cccc2cccc(Cl)c12)OCC(=O)N1CCN(C(=O)c2ccco2)CC1	-4.9	42.9*	-2.8	-3.3	-6.0	43.7*	-0.6
Nc1nc(-c2cccs2)c(-c2cccs2)s1	11.7	24.8*	?	-0.3	-9.1	19.8	-0.8
Fc1c(Cl)ccc2cccnc12	33.0	/	/	/	/	/	/
NS(=O)(=O)c1ccc(NC(=S)NC(=O)c2ccc3c(c2)OCO3)cc1	-5.2	12.2	-1.5	i	-52.7	/	/
CC(=O)c1nnn(-c2nc(N)nc(N(c3ccccc3)c3ccccc3)n2)c1C	-5.0	24.6*	-0.9	-1.4	-13.8	91.2*	-7.3
Cc1cc(C)cc(N=c2c([N+](=O)[O-])nn(-c3ccc4c(c3)OCCO4)n2O)c1	-3.5	-1.1	-3.2	-0.1	1.6	/	/
Cc1ccc(OCC(O)CN(C)C2CCCCC2)cc1 (stereo unspecified)	6.0	/	/	/	/	/	/
O=C(O)CSc1ncnc2scc(-c3ccc(Br)cc3)c12	-3.7	26.6*	-0.6	-0.6	4.3	23.8	-3.1
O=[N+]([O-])c1cc(F)c(N2CCc3ccccc3C2)cc1N1CCCC1	52.4	/	/	/	/	/	/
CCOC(=O)NC(=O)CSc1cc(C)c2cc(C)cc(C)c2n1	3.5	42.3*	0.1	2.6	-24.6	57.5*	-2.3
SMILES	PriA SSB inh	PrPC TRFRET	FadD28 binding	Vc quorum ag	PrP 5UTR inh	PrPC TRFRET cf	LD9 tox
CCCc1noc2c1/C(=N\O)CC(c1ccccc1)C2 (stereo unspecified)	/	24.4*	-4.6	/	-13.8	5.4	6.2
CN(C)S(=O)(=O)c1ccc(N2CCCC2)c(C(=O)Nc2ccccc2)c1	-3.8	42.3*	-1.3	i	-22.7	40.5*	-9.8
CCOC(=O)C(CC)Sc1nnc2c3cc(C)ccc3n(C)c2n1 (stereo unspecified)	-27.8	30.1*	-1.0	-0.2	-13.8	34.5*	-4.9
O=C(NC(=S)NNC(=O)c1ccccc1I)c1cccnc1	50.8	/	/	/	/	/	/
CC(=O)OC1CC2OC3C=C(C)CCC3(C)C1(C)C21CO1 (stereo unspecified)	/	90.5*	-1.3	-0.3	/	100.9*	32.2*
Cc1c(C(=O)Nc2ccc(-c3nnc4n3CCCCC4)cc2)oc2ccc(Br)cc12	-2.5	40.2*	-5.5	-0.6	-13.9	48.9*	6.5
C#CCn1c(=NC(=O)c2ccc(Br)s2)sc2cccc(OC)c21	-8.8	29.8*	-1.2	-1.6	-68.2	81.3*	2.5
C/C(=N\Nc1nc2ccccc2[nH]1)c1ccccn1	/	26.4*	-2.1	-0.2	25.6	48.5*	69.1*
COc1ccc(C(=O)NCc2nnc(SCC(=O)N3CCCc4ccccc43)n2C2CCCCC2)cc1	0.0	/	/	/	/	/	/
Nc1nc(-c2ccc(Cl)cc2)c(CC(=O)O)s1	-5.0	/	/	/	/	/	/
CCCCCCCCCCCCCCCCn1cc[n+](C)c1	-13.5	34.1*	48.8*	i	-24.3	49.4*	42.2*
Cc1ccc(-n2c(C)cc(/C=C3\SC(=O)NC3=O)c2C)cc1	-0.7	-9.2	2.6	-0.3	-50.7	/	/
Nc1nc(SCC(=O)Nc2ccc(F)cc2F)ncc1S(=O)(=O)c1cccs1	2.0	/	/	/	/	/	/
COc1cccc(N2CCN(c3ncnc4c3[nH]c3ccccc34)CC2C)c1 (stereo unspecified)	/	54.6*	/	/	/	75.5*	90.0*
O=S(=O)(Cc1nc(-c2cccc(C(F)(F)F)c2)no1)c1ccc(Cl)s1	-9.0	/	/	/	/	/	/
COc1ccc(/C=C/C(=O)Nc2ccc(-n3nncc3-c3ccc(OC)c(OC)c3)cc2)cc1OC	-0.3	24.8*	-1.6	i	1.8	28.0*	9.9*
CCCCC(=O)NC(c1ccc(Cl)cc1)c1ccc2cccnc2c1O (stereo unspecified)	-1.0	28.6*	-2.4	-0.4	28.3	18.2	11.4*
Cc1sc2ncnc(SCC(=O)NC(=O)c3cccn3C)c2c1C	3.2	31.0*	-0.7	-0.1	-2.2	76.5*	-4.5
COc1ccc(-n2nnnc2CNC(=O)C2CC(=O)N(c3ccc(F)cc3)C2)cc1 (stereo unspecified)	/	30.9*	0.2	i	/	3.5	-2.6
COc1cc(C(=O)Nc2nnc(-c3cc(C)n(C)n3)o2)cc(OC)c1OC	-4.0	/	/	/	/	/	/
COc1cc(SC)ccc1C(=O)Nc1ccccn1	-7.5	2.9	-2.5	-0.4	-27.1	/	/
CC(=NN1CCCCC1c1cccnc1)c1c(O)n(C2CCCCC2)c(=S)[nH]c1=O (stereo unspecified)	18.4	/	/	/	/	/	/
O=C(c1ccco1)N1CCN(C(=O)C2CCCN(c3ccc(-c4ccc(F)cc4)nn3)C2)CC1 (stereo unspecified)	5.0	/	/	/	/	/	/
CNC(=O)c1cc2cc(OC)ccc2n1CCN(C)C	-10.0	-12.4	-0.1	-0.6	-4.1	/	/
CCc1nc(SCC(=O)Nc2nc3c(s2)CCCC3)c2ccccc2n1	-12.1	29.9*	0.2	2.9	-8.4	72.1*	-9.3
Cc1ccccc1CN1C(=O)CN(S(C)(=O)=O)CC1(C)C(=O)NCc1ccccc1 (stereo unspecified)	/	25.2*	/	/	/	0.2	-4.7
Cc1cc2ccccc2n1CCNC(=O)C1CCCC1	23.6	39.9*	-0.8	5.6	-28.0	3.7	1.3
